# Screening data deposited in PubChem BioAssay by National Center for Advancing Translational Sciences (NCATS).
# Only some compounds are listed: those with a hit (about 19% of all), similar ones and a draw of the others.
# HT1080 IDH1KD tx = kills HT-1080 cells with IDH1 knockdown. Potency, µM (top dose mostly 46.1 µM), for inactives: top-dose activity, negative = toxicity, usual class: cytotoxic. AID 686971. HT-1080 IDH1 knockdown viability, ATP luminescence, 48 h. 360,000 compounds, 2% hits;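 note: potency is the fitted concentration of half-maximal effect; 0% = DMSO wells and -100% = cell-free medium wells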
#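 Knockdown cells (IDH1KD HT-1080) received compounds 2 h after plating at 750 cells/well and were kept 48 h at 37 °C in 5% FBS RPMI. A CellTiter-Glo luminescence read gave % activity for curve fitting.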
# IL-1B inflam inh = inhibitors of inflammasome signaling (IL-1 beta secretion) | THP-1 LPS/ATP IL-1B secretion, AlphaLISA, 16 h; stronger effect = lower value | activity change, % at 57.5 µM | 360,000 compounds, 4.7% hits; in the data active = activity change below about -50%; inconclusive = mostly about -30% to -49%
#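 THP-1 cells pretreated 1 hr with compounds (up to 57.5 uM final), then stimulated with LPS (250 ng/mL final) plus ATP (1.25 mM final); secreted IL-1B measured by AlphaLISA after 16 hr, decreased signal indicating inhibition.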
# TDP1 cell CPT = DT40-hTDP1 cell growth loss with CPT; Potency, µM (doses to about 46.2 µM), for inactives: at the top dose activity change, negative = growth inhibition, most hits filed as inhibitors; AID 686979; 420,000 compounds, 12% hits; chicken DT40 Tdp1-/-;hTDP1 cells + 20 nM CPT, ATP luminescence, 48 h; note: potency is the fitted concentration of half-maximal effect; nearly all actives have a fitted effect of over 55% in size
#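 Chicken DT40 Tdp1-/- cells complemented with human TDP1, 400 cells/well, exposed to compounds plus 20 nM camptothecin for at least 48 h at 37 C; viability read as ATP content by CellTiter-Glo luminescence.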
# DT40 TDP1 no CPT = qHTS for Inhibitors of human tyrosyl-DNA phosphodiesterase 1 (TDP1): qHTS in cells in absence of CPT; DT40 Tdp1-/- hTDP1 cells, no CPT, ATP luminescence, 48 h; Potency, µM (top dose mostly 46.2 µM), without a hit: top-dose activity change, negative = growth inhibition, usual class: inhibitors; 420,000 compounds, 15% hits; note: potency is the fitted concentration of half-maximal effect; nearly all actives have a fitted effect of over 55% in size
#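 No-CPT arm: Tdp1-/-;hTDP1 DT40 cells (400/well) plus compounds, incubated ≥48 hr at 37 °C. Readout CellTiter-Glo luminescence.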
# HT1080NT lethal = kills 2HG-producing HT-1080-NT fibrosarcoma cells. HT-1080-NT fibrosarcoma viability, CellTiter-Glo ATP luminescence, 48 h. Potency, µM (doses to about 46.1 µM), without a hit: top-dose activity, negative = less viability, hits mostly cytotoxic. 360,000 compounds, 1.6% hits. AID 686970;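 note: NT is the 2HG producing partner of a matched IDH1 knockdown line; potency is the fitted concentration of half-maximal effect; 0% = DMSO-treated cells and -100% = media-only wells without cells; nearly all actives have a fitted effect of over 55% in size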
#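 A 48-hour cytotoxicity screen used HT-1080-NT cells plated 2 hours before compound delivery. ATP-based CellTiter-Glo luminescence measured viability, normalized to DMSO and no-cell controls.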
# Starred values were filed as active, the others as inactive; ? = inconclusive; . = no result given; [ ] = remark or other dose. Unless noted, calls come from the whole dose curve; as a rule, active = well fitted curve in the direction sought with a large enough effect; inconclusive = small, poorly fitted or top-dose-only effect, or another doubt; inactive = no such curve, though single readings can be large; an effect the other way counts as inactive or inconclusive. Unless noted, % is set by controls: 0 for no effect and ±100 for the full control effect.
SMILES,HT1080 IDH1KD tx,IL-1B inflam inh,TDP1 cell CPT,DT40 TDP1 no CPT,HT1080NT lethal
COc1cccc(/C=C2\SC(=S)N(CCC(=O)NC3C=CS(=O)(=O)C3)C2=O)c1 (stereo unspecified),?,-67*,?,?,16µM*
CCC(C)C(NC(=O)C1CCC(C)CC1)C(=O)Nc1cc(OC)ccc1OC (stereo unspecified),?,1,?,18µM*,-27%
Oc1ccc(NC(=S)N=Nc2c(O)[nH]c3ccccc23)cc1,-18%,-66*,?,?,-7%
COc1ccc(Nc2nc(C)c3ccccc3n2)cc1,-11%,-24,-12%,-26%,-15%
N#CC(C#N)=Cc1ccc(OCC(=O)N2CCOCC2)cc1,-3%,-53*,21µM*,?,1%
CCN(Cc1ccncc1)C(=O)C1CCC(=O)N(Cc2ccc(Cl)cc2)C1 (stereo unspecified),2%,11,-2%,5%,9%
CC(C)c1ccc(CC(=O)N2CCC2(C)C(=O)NS(=O)(=O)c2cccc(OC(F)F)c2)cc1 (stereo unspecified),21%,33,-14%,-4%,5%
COc1cc(OC)c(NC(=O)N2CCc3c(sc4c3CCCC4)C2c2ccccc2)cc1Cl (stereo unspecified),.,.,?,21µM*,.
O=C(OCC(=O)N(Cc1ccccc1)Cc1ccccc1)c1cccc(O)c1,24%,2,?,?,9%
CC(C)(C)OC(=O)N1CCN(C(=O)c2[nH]cnc2C(=O)N[C@@H](Cc2ccccc2)C(=O)OCc2ccccc2)CC1,0%,-64*,?,?,2%
CCn1c(=NC(=O)c2ccc(N3C(=O)CCC3=O)cc2)sc2c(OC)ccc(OC)c21,-12%,-8,23µM*,?,-15%
O=C(CN1C(=O)NC(CCc2ccccc2)C1=O)Nc1cccc(Br)c1 (stereo unspecified),-8%,-28,?,16µM*,-10%
Cc1c(NC(=S)NC(C)(C)C)c(=O)n(-c2ccccc2)n1C,1%,0,-1%,-1%,-4%
O=C1CC(c2ccc3ccccc3c2)NN1 (stereo unspecified),7%,13,26µM*,?,5%
O=C(NCCC(=O)N(Cc1ccco1)Cc1cccs1)c1ccccc1Cl,-5%,-14,?,?,-3%
CCOC(=O)Cc1csc(NC(NC(=O)OCC)(C(=O)OCC)C(F)(F)F)n1 (stereo unspecified),7%,-2,-18%,-24%,0%
CCCCn1c(SCC(=O)c2ccc3c(c2)OCCO3)nnc1-c1ccoc1C,-1%,-96*,?,?,-1%
CCCCOc1ccc(Cc2cnc(N)nc2N)cc1,-3%,-55*,-24%,?,-17%
COc1ccc(-c2noc(CCC(=O)NC3CCCCCC3)n2)cc1,-4%,21,?,1%,9%
O=C1Nc2ccccc2SC1c1ccccc1 (stereo unspecified),0%,-15,-5%,-18%,8%
COc1ccc(C(=O)N2c3ccccc3C(=O)OC2c2ccc3c(c2)OCO3)cc1 (stereo unspecified),-3%,8,-25%,?,-1%
CCC(C)(C)NC(=O)C1CCN(S(=O)(=O)c2ccc3c(c2)CCCN3C(C)=O)CC1,.,.,3%,0%,.
Cc1nn(CCCC(=O)NCc2ccccc2)c(=O)c2nn(-c3ccccc3)c(C)c12,-8%,?,-9%,?,1%
CCN(C(=O)c1ccc2c(c1)OCO2)C12CC3CC(CC(C3)C1)C2,-1%,5,?,23µM*,-3%
O=S(=O)(NCC(c1ccc2c(c1)OCO2)N1CCOCC1)c1ccc(F)cc1 (stereo unspecified),5%,-6,0%,-5%,1%
SMILES,HT1080 IDH1KD tx,IL-1B inflam inh,TDP1 cell CPT,DT40 TDP1 no CPT,HT1080NT lethal
O=C(N/N=C/c1c(F)c(F)c(F)c(F)c1F)c1ccc(Cn2cc(Br)cn2)o1,-1%,-98*,16µM*,15µM*,3%
COc1ccc(-c2nc(NC(=O)c3n[nH]c(=O)c4ccccc34)sc2C)cc1,-10%,18,21µM*,9.2µM*,-3%
CCOC(=O)NC1=NCC(C)S1 (stereo unspecified),8%,-11,-2%,-7%,1%
O=C1C2=C(NC(=S)NC2c2ccc(Cl)cc2)NC(c2ccc(Cl)cc2)N1c1ccc(Cl)cc1 (stereo unspecified),?,-101*,?,?,?
O=C1C[C@@H]2c3c(cccc3CN1Cc1ccc(Cl)cc1)C[C@@H](O)[C@H]2O,19%,10,-3%,-18%,0%
CC(=O)c1cnn(-c2c(Cl)cc(Cl)cc2Cl)c1C,-3%,10,16µM*,18µM*,-4%
CC(=O)NC(=S)Nc1ccc(NC(=S)NC(=O)/C=C/c2ccco2)cc1,-21%,62,-16%,?,-20%
Cc1ccc(-n2nc(CO)c(C(=O)NC(C)CCCc3ccccc3)n2)cc1 (stereo unspecified),.,.,?,21µM*,.
CCC(C)NC(=O)c1c2c(nc3ccccc13)C(=O)N(C1CCCCC1)C2 (stereo unspecified),.,.,-13%,-24%,.
CCOC(=O)Cn1nnnc1C(C(C)C)N(Cc1cc2c(C)cc(C)cc2[nH]c1=O)C1CCCC1 (stereo unspecified),?,?,23µM*,21µM*,?
C=C1C=C(C(F)F)n2ncc(C(=O)N3CCN(c4ccccc4)CC3)c2N1,.,.,11µM*,?,.
O=C(c1ccc2oc(CCc3ccccc3)nc2c1)N1CCC(O)CC1,13%,19,4%,14%,1%
COc1ccc([C@H]2[C@@H]3C=CCC[C@@]3(C)C(=O)N2Cc2ccccc2)cc1Cl,-17%,-9,?,21µM*,-21%
Cc1ccc(NC(=O)CSc2nnc3ccc4ccccc4n23)cc1,.,.,-25%,?,.
CC1CCN(c2ccc(C(=O)Nc3ccc4c(c3)OCO4)cc2[N+](=O)[O-])CC1,?,-141*,10µM*,9.2µM*,-15%
CCCCNS(=O)(=O)c1ccc2nc(-c3cccnc3)cc(C(=O)NCCC)c2c1,.,.,?,-21%,.
CCOC(=O)C1=C(C)N=C2SC(C(=O)OC)=CC(=O)N2C1c1ccc(OC)cc1 (stereo unspecified),10%,-17,?,?,19%
CN(C)c1ccc(NS(=O)(=O)c2ccc(Cl)cc2)cc1,-9%,-1,18µM*,?,-5%
CCn1cc(CN2CCOc3ccc(C(O)C4CCCCC4)cc3C2)c(C)n1 (stereo unspecified),.,.,-9%[9.04 µM],?,.
CCN1CCN(c2ncc3c(n2)CC(c2cc(OC)c(OC)c(OC)c2)CC3=O)CC1 (stereo unspecified),4.1µM*,26,4.6µM*,3.3µM*,?
COc1ccccc1OCCCn1c(C2CC(=O)N(c3ccccc3Cl)C2)nc2ccccc21 (stereo unspecified),.,.,13µM*,6.5µM*,.
O=C(COC(=O)CCC(=O)c1cccs1)Nc1ccccc1[N+](=O)[O-],0%,15,-3%,-1%,0%
C=CCn1c(C)c(/C=C/c2cc[n+](C)cc2)c2ccccc21,?,-90*,3.7µM*,1.5µM*,-7%
Fc1ccccc1N1CCN(Cc2nc(-c3ccccc3)no2)CC1,-3%,15,-12%,-16%,-3%
O=C(N/N=C/c1ccccc1O)C1SCCCS1,16µM*,226,12µM*,6.5µM*,?
